# From PubChem BioAssay
# Calls of active or inactive are those of the source.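 How the source made its calls, unless noted: active means inhibition above 20% together with a positive visual image hit; inconclusive means visual image hit but inhibition not above 20%; inactive means no visual image hit.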
# Key:
# [1] = inhibitors of TNFa-induced NFkB p65 translocation, primary screen, imaging, HUVEC, MLSMR starter and 10KST1 sets (AID 438); conditions: HUVEC TNFa-induced p65 nuclear translocation; cell count: measured here: nuclei count (cytotoxicity indicator), at 2.08 µM; inhibition: at 2 µM, stronger effect = higher value, 0% TNFa-plus-vehicle, 100% no-TNFa wells;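 further: compound added about 3h40 before a 20 min TNFalpha stimulation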;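 on inhibition: signal is the nuclear over cytoplasmic p65 intensity ratio per well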
# [2] = reduction of polyQ htt aggregates in cells – imaging, exon1htt(103Q)mCFP cells, high-content imaging, primary screen (AID 483;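 active means visual image review flags a hit and inhibition of aggregation exceeds 20%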;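 further: compound exposure lasted 3 days before fixation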;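 on nuclei count: percent of the per-plate median nuclei count of sample wells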); conditions: exon1htt(103Q)mCFP cell line, aggregate imaging, at 2 µM; inhibition of aggregation: stronger effect = higher value; nuclei count: measured here: cell count, toxicity
# [3] = endothelial E-selectin expression blockers – imaging, HUVEC, immunofluorescence, MLSMR starter and 10KST1 sets, primary screen (AID 487;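 active means visually confirmed hit in the image check and inhibition above 20%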;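 on inhibition: signal is fraction of cell area covered by stained E-selectin grains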;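 on nuclei count: 100% = median nuclei count of all wells on the same plate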); conditions: HUVEC TNFalpha-induced E-selectin immunofluorescence imaging, at 2 µM; inhibition: stronger effect = higher value; nuclei count: measured here: cell number, toxicity
# [4] = molecular target: Voltage-gated potassium channel subunit beta-2 (Rattus norvegicus) (UniProt P62483); test: inhibitors of rat Kvbeta2 reductase activity – biochemical, NADPH fluorescence, primary screen (AID 622;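 active means fluorescence slope higher than the sample average by over 3 SD, cut at about -0.22 in these data, passing the limit was not always enough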;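 further: slope of raw intensity against log time taken from 70 to 1610 s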); conditions: recombinant KvBeta, 4-cyanobenzaldehyde reduction, at 10 µM, stronger effect = higher value
# Sequence of Voltage-gated potassium channel subunit beta-2 (Rattus norvegicus) (P62483 whole entry, looked up): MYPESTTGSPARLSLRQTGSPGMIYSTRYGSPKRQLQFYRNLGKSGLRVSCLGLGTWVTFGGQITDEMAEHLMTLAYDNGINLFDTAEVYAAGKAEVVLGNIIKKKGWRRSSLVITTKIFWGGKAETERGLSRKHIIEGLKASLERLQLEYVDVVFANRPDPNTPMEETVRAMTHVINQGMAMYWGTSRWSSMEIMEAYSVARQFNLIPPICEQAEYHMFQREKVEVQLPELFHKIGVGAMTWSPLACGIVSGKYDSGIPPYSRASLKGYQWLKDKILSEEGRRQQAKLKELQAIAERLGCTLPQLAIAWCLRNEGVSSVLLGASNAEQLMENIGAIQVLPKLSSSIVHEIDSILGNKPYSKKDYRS
# [5] = molecular target: Voltage-gated potassium channel subunit beta-2 (Rattus norvegicus) (UniProt P62483); test: enhancers of rat Kvbeta2 NADPH turnover – biochemical, NADPH fluorescence, primary screen (AID 623;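 active means NADPH fluorescence slope more negative than the mean of all samples by about 3 SD, 99.7% confidence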;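 further: fluorescence intensity change per second fitted from 20 to 320 s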); conditions: Recombinant KvBeta, NADPH fluorescence decrease slope, 10 min; at 10 µM; stronger effect = lower value
# [6] = molecular target: Alpha-2C adrenergic receptor (Homo sapiens) (UniProt P18825); test: compounds altering alpha2C-coupled GIRK flux – cell-based, HEK293 alpha2C/GIRK1/2, thallium flux, primary screen (AID 624;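 active means fluorescence slope after compound addition differing from the mean of all screened samples at 99.7% confidence, in either direction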;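 further: slope of fluorescence ratio to pre-addition baseline per second over 15 to 24 s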); conditions: thallium flux BTC fluorescence, at 10 µM, actives lie on both sides
# Sequence of Alpha-2C adrenergic receptor (Homo sapiens) (P18825 whole entry, looked up): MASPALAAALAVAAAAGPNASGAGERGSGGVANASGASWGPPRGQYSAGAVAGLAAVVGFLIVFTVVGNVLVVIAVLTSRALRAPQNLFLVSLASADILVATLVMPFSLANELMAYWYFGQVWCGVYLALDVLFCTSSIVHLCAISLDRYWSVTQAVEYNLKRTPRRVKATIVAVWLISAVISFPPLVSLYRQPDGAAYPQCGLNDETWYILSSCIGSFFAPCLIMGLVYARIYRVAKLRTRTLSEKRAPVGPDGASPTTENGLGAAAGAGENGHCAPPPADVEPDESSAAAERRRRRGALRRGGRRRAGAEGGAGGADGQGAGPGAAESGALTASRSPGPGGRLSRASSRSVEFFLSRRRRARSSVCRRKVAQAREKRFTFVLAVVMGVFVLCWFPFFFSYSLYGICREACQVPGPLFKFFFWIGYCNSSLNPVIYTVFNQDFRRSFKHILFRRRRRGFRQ
# [7] = blockers of RIG-like receptor reporter activation – cell-based, Sendai virus stimulus, luciferase, 10K MLSCN set, TLR/RLR signaling modifier project, primary screen (AID 602276;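 active means inhibition at or above 50% at 10 µM; inactive means inhibition below 50%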;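 further: firefly luciferase from ISG56 promoter only with Renilla not read in this screen; 0% = Sendai virus plus DMSO and 100% = medium plus DMSO without virus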); conditions: HEK293 RL24 IRF3 luciferase reporter, at 10 µM, stronger effect = higher value
# [8] = TLR3 IRF3 reporter activation blockers – cell-based, poly I:C stimulus, luciferase, 10K MLSCN set, primary screen (AID 602277;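 active means inhibition of the reporter signal at or above 50%; inactive means inhibition below 50%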); conditions: HEK293-TLR3 RL24 IRF3 luciferase reporter, at 10 µM, stronger effect = higher value
SMILES,cell count [1],inhibition [1],inhibition of aggregation [2],nuclei count [2] [%],inhibition [3],nuclei count [3] [%],fluorescence slope [4],NADPH fluorescence slope [5],slope [6],inhibition [7],inhibition [8]
CN1CCN(CC(=O)N2c3ccccc3C(C)(c3ccccc3)CC2(C)C)CC1 (centres undefined),352,2.9% (inactive),-16.5% (inactive),74.1,-183% (inactive),146,-0.353 (inactive),-6.8e-07 (inactive),0.00483 (inactive),35.9% (inactive),26.8% (inactive)
CCSc1nc2ccccc2n1CC(N)=O,400,2.1% (inactive),-4% (inactive),114,-62.6% (inactive),113,-0.449 (inactive),-0.000317 (inactive),0.00599 (inactive),14.3% (inactive),20.8% (inactive)
CCCCC(CC)CNC(=O)C1CCCN(S(=O)(=O)c2cnc[nH]2)C1 (centres undefined),565,8.7% (inactive),2.1% (inactive),75.2,0.3% (inactive),104,-0.491 (inactive),-1.6e-05 (inactive),0.00613 (inactive),10.8% (inactive),15.8% (inactive)
CC(=O)NCCc1nc2ccccc2[nH]1,736,-4.3% (inactive),-14% (inactive),114,-6.5% (inactive),106,-0.553 (inactive),-2.7e-05 (inactive),0.00636 (inactive),12.7% (inactive),33.6% (inactive)
CCn1c(SCC(=O)Nc2ccc(Cl)cc2)nnc1C1CC1,811,1.7% (inactive),12.1% (inactive),127,-54.5% (inactive),97.1,-0.608 (inactive),-1.6e-05 (inactive),0.00675 (inactive),4.41% (inactive),17.1% (inactive)
Cc1cc(NC(=O)CSc2nc(CCC3CCCC3)nc3ccccc23)no1,400,3.5% (inactive),-13.6% (inactive),113,-41% (inactive),90,-0.449 (inactive),4e-06 (inactive),0.00867 (inactive),8.39% (inactive),27.2% (inactive)
CCOC(=O)c1[nH]c(CSc2nnc(-c3ccncc3)n2CCOC)c(C(=O)OCC)c1C,368,1.1% (inactive),-5.7% (inactive),107,-89.1% (inactive),127,-0.486 (inactive),1.9e-05 (inactive),0.00635 (inactive),8.8% (inactive),11.1% (inactive)
O=C(NCCO)c1cc2ccccc2cc1O,489,-8.2% (inactive),23.4% (inactive),85.8,-92.3% (inactive),109,-0.47 (inactive),-2.1e-05 (inactive),0.00658 (inactive),-5.48% (inactive),-4.78% (inactive)
O=C(NCc1cccnc1)c1ccccn1,354,-11% (inactive),-7.8% (inactive),113,-18.1% (inactive),108,-0.466 (inactive),-4.5e-06 (inactive),0.00661 (inactive),3.99% (inactive),-3.56% (inactive)
Cc1cc2c(cc1C)C(=O)NC(C)(C)C2,417,-1.1% (inactive),-12.1% (inactive),108,-20.1% (inactive),120,-0.375 (inactive),6.6e-05 (inactive),0.01 (inactive),-1.09% (inactive),0.395% (inactive)
O=C(CSc1nnnn1C1CCCCC1)N1CCc2ccccc21,348,0.8% (inactive),-13.7% (inactive),101,1.9% (inactive),120,-0.566 (inactive),-4e-05 (inactive),0.00388 (inactive),9.99% (inactive),-10% (inactive)
CCN(CC)S(=O)(=O)c1ccc2c(c1)nc(SCC(=O)NC1CC1)n2-c1ccccc1OC,531,-14.3% (inactive),9.5% (inactive),109,-137% (inactive),125,-0.598 (inactive),-7.2e-06 (inactive),0.00577 (inactive),14.2% (inactive),48.2% (inactive)
COc1ccc(CCNC(=O)C2CCN(S(=O)(=O)c3cc(OC)ccc3OC)CC2)cc1,269,-5.3% (inactive),3% (inactive),93.2,-26.1% (inactive),98.3,-0.39 (inactive),-6.1e-05 (inactive),0.00597 (inactive),14.7% (inactive),31.4% (inactive)
CC1=C(C(=O)OC2CCCC2)C(c2ccc(C)o2)C2=C(CC(c3cccs3)CC2=O)N1 (centres undefined),346,3.5% (inactive),-7.2% (inactive),81.1,-10.5% (inactive),99,-0.459 (inactive),-5.5e-05 (inactive),0.00301 (inactive),-5.28% (inactive),16.8% (inactive)
Cc1c(NC(=O)c2ccc(Br)o2)c(=O)n(-c2ccccc2)n1C,366,-5.9% (inactive),-13.4% (inactive),114,-74% (inactive),129,-0.436 (inactive),-2.6e-05 (inactive),0.00344 (inactive),9.74% (inactive),34.3% (inactive)
CC(=O)NC(CCS(C)(=O)=O)C(=O)Nc1cc(C)on1 (centres undefined),676,-2.9% (inactive),26.2% (inactive),62.5,-36.9% (inactive),114,-0.533 (inactive),2.6e-05 (inactive),0.00682 (inactive),25.9% (inactive),7.35% (inactive)
Cc1ccc(-c2nnc(N(C)C(=O)c3ccccn3)s2)cn1,500,6.8% (inactive),-1.4% (inactive),105,-60.4% (inactive),97.9,-0.495 (inactive),-4.7e-05 (inactive),0.00529 (inactive),-13% (inactive),-49% (inactive)
CS(=O)(=O)N(Cc1nc2sc3c(c2c(=O)[nH]1)CCCC3)C1CCCCC1,352,0.8% (inactive),-9.4% (inactive),106,-6.2% (inactive),110,-0.612 (inactive),-4.9e-05 (inactive),0.00352 (inactive),4.56% (inactive),14.4% (inactive)
CCCOC(=O)c1[nH]c2c(c1C)C(=O)CC(c1ccc(OC)c(OC)c1)C2 (centres undefined),235,-2.8% (inactive),2.4% (inactive),101,17.6% (inactive),47.3,-0.408 (inactive),8.6e-06 (inactive),0.00378 (inactive),-11.5% (inactive),-41.9% (inactive)
